Assay results: the supplement of paper PMC10811239

test system: LEGO organoid PT (PTEN-/-; TP53-/-); assay: bioluminescence (viable cell) signal fold change after vs before treatment, normalised to DMSO (ratio); higher = more tumour cell growth / less inhibition; settings: 10 µM; treatment time 6 days
Description: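 Luc2-labelled iPSC-derived glioblastoma-like organoids (LEGOs, genotypes PT = PTEN-/-;TP53-/-, PTCC = plus CDKN2A/B-/-, PTN = plus NF1-/-) were treated with 10 uM drug for 6 days (applied every other day) at 37 C. Bioluminescence imaging was done before treatment and 2 days after the last dose. BLI signals were normalised to the DMSO control on the same day and then to the pre-treatment signal (N=3).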

SMILES	bioluminescence
CN1CCN(CCCN2c3ccccc3Sc3ccc(C(F)(F)F)cc32)CC1.Cl.Cl [Trifluoperazine dihydrochloride]	0.771
Cc1nc(Nc2ncc(C(=O)Nc3c(C)cccc3Cl)s2)cc(N2CCN(CCO)CC2)n1 [Dasatinib]	0.748
O=C(O)c1cc(/N=N/c2ccc(S(=O)(=O)Nc3ccccn3)cc2)ccc1O [Sulfasalazine]	0.941
CCOc1nc2cccc(C(=O)OC(C)OC(=O)OC3CCCCC3)c2n1Cc1ccc(-c2ccccc2-c2nn[nH]n2)cc1 (stereo not drawn) [Candesartan Cilexetil]	1.14
O=C1CCc2ccc(OCCCCN3CCN(c4cccc(Cl)c4Cl)CC3)cc2N1 [Aripiprazole]	0.399
CC[C@@]1(O)C(=O)OCc2c1cc1n(c2=O)Cc2cc3c(CN(C)C)c(O)ccc3nc2-1.Cl [Topotecan hydrochloride]	1.39
CS(=O)(=O)c1ccc(C(=O)Nc2ccc(Cl)c(-c3ccccn3)c2)c(Cl)c1 [Vismodegib]	0.63
Cc1ccc(Nc2nccc(N(C)c3ccc4c(C)n(C)nc4c3)n2)cc1S(N)(=O)=O [Pazopanib]	0.948
O=C1Nc2ccc(Cl)cc2[C@@](C#CC2CC2)(C(F)(F)F)O1 [Efavirenz]	0.965
CCCCCOC(=O)Nc1nc(=O)n([C@@H]2O[C@H](C)[C@@H](O)[C@H]2O)cc1F [Capecitabine]	2.21
O=C1CCC(N2C(=O)c3ccccc3C2=O)C(=O)N1 (stereo not drawn) [Thalidomide]	3.97
Nc1nnc(-c2cccc(Cl)c2Cl)c(N)n1 [Lamotrigine]	0.852
C[C@H](C(=O)O)c1cccc(C(=O)c2ccccc2)c1 [(S)-(+)-Ketoprofen]	0.793
CC(=O)Nc1nnc(S(N)(=O)=O)s1 [Acetazolamide]	1.6
CC(=O)[C@H]1CC[C@H]2[C@@H]3CCC4=CC(=O)CC[C@]4(C)[C@H]3CC[C@]12C [Progesterone]	0.82
Nc1cccc2c1C(=O)N(C1CCC(=O)NC1=O)C2=O (stereo not drawn) [Pomalidomide]	1.5
Clc1ccc(COC(Cn2ccnc2)c2ccc(Cl)cc2Cl)c(Cl)c1.O=[N+]([O-])O (stereo not drawn) [Miconazole nitrate]	0.225
Cl.CN(C)CC\C=C1\c2ccccc2C=Cc2ccccc12 [Cyclobenzaprine hydrochloride]	0.825
Cc1cn([C@H]2C=C[C@@H](CO)O2)c(=O)[nH]c1=O [Stavudine]	3.29

SMILES	bioluminescence
CC(=O)NCCCS(=O)(=O)[O-].CC(=O)NCCCS(=O)(=O)[O-].[Ca+2] [Acamprosate calcium]	2.61
Nc1nc2c(ncn2COCCO)c(=O)[nH]1 [Aciclovir]	2.34
Cc1cccc(C)c1OCC(=O)N[C@@H](Cc1ccccc1)[C@@H](O)C[C@H](Cc1ccccc1)NC(=O)[C@H](C(C)C)N1CCCNC1=O [Lopinavir]	1.02
O=C([O-])Cc1ccccc1Nc1c(Cl)cccc1Cl.[Na+] [Diclofenac sodium]	0.777
Nc1ccn([C@@H]2CS[C@H](CO)O2)c(=O)n1 [Lamivudine]	0.906
CO[C@H]1/C=C/O[C@@]2(C)Oc3c(C)c(O)c4c(O)c(c(/C=N/N5CCN(C6CCCC6)CC5)c(O)c4c3C2=O)NC(=O)/C(C)=C\C=C\[C@H](C)[C@H](O)[C@@H](C)[C@@H](O)[C@@H](C)[C@H](OC(C)=O)[C@@H]1C [Rifapentine]	3.28
NC[C@H]1CC[C@H](C(=O)O)CC1 [Amstat]	1.51
CC(C)Nc1cccnc1N1CCN(C(=O)c2cc3cc(NS(C)(=O)=O)ccc3[nH]2)CC1.CS(=O)(=O)O [Delavirdine mesylate]	0.826
Cl.O=c1n(CCCN2CCN(c3cccc(Cl)c3)CC2)nc2ccccn12 [Trazodone hydrochloride]	1.97
Cl.Cc1ccsc1\C(=C\CCN1CCC[C@H](C1)C(O)=O)c1sccc1C [Tiagabine hydrochloride]	1.04
C[C@@H]1CCN(C(=O)CC#N)C[C@@H]1N(C)c1ncnc2[nH]ccc12 [Tofacitinib]	1.24
C[C@@H]1O[C@]2(CS1)CN1CCC2CC1.C[C@@H]1O[C@]2(CS1)CN1CCC2CC1.Cl.Cl.O [Cevimeline hydrochloride hemihydrate]	0.884
CCOc1nc2cccc(C(=O)O)c2n1Cc1ccc(-c2ccccc2-c2nn[nH]n2)cc1 [Candesartan]	0.993
Cc1cc(C)nc(NS(=O)(=O)c2ccc(N)cc2)n1 [Sulfamethazine]	0.814
CCCCCCCCc1ccc(CCC(N)(CO)CO)cc1.Cl [Fingolimod hydrochloride]	1.07
FC(F)(F)C(Cl)Br (stereo not drawn) [Anestan]	1.01
COc1ccc([C@@H]2CC(=O)c3c(O)cc(O[C@@H]4O[C@H](CO[C@@H]5O[C@@H](C)[C@H](O)[C@@H](O)[C@H]5O)[C@@H](O)[C@H](O)[C@H]4O)cc3O2)cc1O [Hesperidin]	1.16
CCOC(=O)c1ccc(C#Cc2ccc3c(c2)C(C)(C)CCS3)nc1 [Tazarotene]	1.52
Nc1ncn([C@H]2C[C@H](O)[C@@H](CO)O2)c(=O)n1 [Decitabine]	1.2
